In the supplement of paper PMC3545927:
Some of the results follow. How many sequences the whole screen found active is unknown.

B1: HC744 (peptide)
chain: CAGPLLCPAGAGNASASA
B2: HC2478 (peptide)
chain: CATTPCSAHLAGNASASA
B3: HC2052 (peptide)
chain: CAVVCCSESYAGNASASA
B4: FS-668 (peptide)
chain: CAIPCRSIRDAGNASASA
B5: FS-371 (peptide)
chain: CAQRRRPTRPAGNASASA
B6: FS-287 (peptide)
chain: CAQRRRSIRDAGNASASA
B7: HC2518 (peptide)
chain: CASTTCSAHLAGNASASA
B8: FS-2839 (peptide)
chain: CARVKRSRRRAGNASASA
B9: FS-329 (peptide)
chain: CAGESRSRRRAGNASASA
B10: HC186 (peptide)
chain: CAKTSERSQPAGNASASA
B11: FS-1225 (peptide)
chain: CAKTSRSRRRAGNASASA
B12: FS-1448 (peptide)
chain: CADPSRSRRRAGNASASA
B13: HC557 (peptide)
chain: CAMWPLLLLLAGNASASA
B14: HC497 (peptide)
chain: CAQVLPCSFTAGNASASA
B15: HC2075 (peptide)
chain: CAVVCCSMHYAGNASASA
B16: HC1338 (peptide)
chain: CASSTSGITGAGNASASA
B17: HC2165 (peptide)
chain: CAELVTSTWVAGNASASA
B18: FS-729 (peptide)
chain: CATPARKKRLAGNASASA
B19: HC1600 (peptide)
chain: CALPPIIQRLAGNASASA
B20: FS-351 (peptide)
chain: CALMHRKKRLAGNASASA
B21: FS-1137 (peptide)
chain: CALSDRKKRLAGNASASA
B22: FS-1528 (peptide)
chain: CAGSLRKKRLAGNASASA
B23: FS-1154 (peptide)
chain: CAQYWRDKRLAGNASASA

Target: furin, P09958
Sequence (P09958 whole entry): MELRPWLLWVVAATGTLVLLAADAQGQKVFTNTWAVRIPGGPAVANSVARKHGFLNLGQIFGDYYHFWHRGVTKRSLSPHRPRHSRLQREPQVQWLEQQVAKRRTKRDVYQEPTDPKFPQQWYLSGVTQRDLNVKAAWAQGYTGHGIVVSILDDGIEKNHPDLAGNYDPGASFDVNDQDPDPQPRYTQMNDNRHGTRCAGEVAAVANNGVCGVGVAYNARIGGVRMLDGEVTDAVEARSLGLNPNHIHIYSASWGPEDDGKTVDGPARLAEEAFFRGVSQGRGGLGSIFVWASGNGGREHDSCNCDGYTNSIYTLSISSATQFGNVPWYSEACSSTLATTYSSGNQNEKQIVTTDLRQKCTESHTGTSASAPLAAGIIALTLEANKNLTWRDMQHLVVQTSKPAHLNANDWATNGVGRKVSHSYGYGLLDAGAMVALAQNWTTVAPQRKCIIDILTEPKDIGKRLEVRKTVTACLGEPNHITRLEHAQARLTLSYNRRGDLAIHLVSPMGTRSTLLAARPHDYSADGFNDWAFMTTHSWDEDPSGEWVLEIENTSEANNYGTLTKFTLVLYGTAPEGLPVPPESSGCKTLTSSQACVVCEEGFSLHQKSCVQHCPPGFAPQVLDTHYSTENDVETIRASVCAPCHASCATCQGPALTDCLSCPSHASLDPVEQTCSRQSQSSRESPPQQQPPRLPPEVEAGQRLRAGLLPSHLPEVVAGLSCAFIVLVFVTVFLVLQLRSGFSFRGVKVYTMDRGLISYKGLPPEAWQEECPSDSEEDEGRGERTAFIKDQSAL
Test: furin cleavage Z-score vs untreated control; higher = more cleavage, active = 3.5 or more, inactive = 1 or less, 8 variable residues between constant flanks
Summary of the method: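 Purified furin cleaved 8-mer peptides that were fused to a cDNA oligonucleotide and held on magnetic beads by their N-terminus. Each 0.01 ml reaction used a 1:10 enzyme:substrate ratio in 50 mM HEPES pH 7.5 with CaCl2 and NaCl and ran 7.5, 15 or 30 min. Released DNA was adapter-tagged by PCR and sequenced, and read counts gave abundance. The cleavage Z-score came from log counts against furin-free reactions, lowess-adjusted and scaled by median absolute deviation.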

Sequence | furin cleavage Z-score (7.5 min) | furin cleavage Z-score (15 min) | furin cleavage Z-score (30 min)
B1 | -0.656 (inactive) | -1.61 (inactive) | -1.61 (inactive)
B2 | 0.336 (inactive) | 0.111 (inactive) | -0.164 (inactive)
B3 | -0.759 (inactive) | -0.905 (inactive) | -0.208 (inactive)
B4 | 4.89 (active) | 6.2 (active) | 5.07 (active)
B5 | -1.13 (inactive) | 0.703 (inactive) | -0.42 (inactive)
B6 | 14.8 (active) | 16.3 (active) | 11.3 (active)
B7 | -0.961 (inactive) | -1.68 (inactive) | -0.439 (inactive)
B8 | 10.1 (active) | 10.8 (active) | 9.23 (active)
B9 | 2.73 | 3.06 | 3.66 (active)
B10 | 2.56 | -0.461 (inactive) | 0.776 (inactive)
B11 | 5.45 (active) | 6.99 (active) | 6.15 (active)
B12 | 0.778 (inactive) | 3.15 | 3.47
B13 | 0.169 (inactive) | 0.292 (inactive) | -0.0686 (inactive)
B14 | 1.05 | -1.13 (inactive) | 0.347 (inactive)
B15 | -0.613 (inactive) | 1.54 | 1.45
B16 | -0.675 (inactive) | -0.0853 (inactive) | -0.923 (inactive)
B17 | 1.19 | -1.53 (inactive) | 0.617 (inactive)
B18 | 7.39 (active) | 8.85 (active) | 8.77 (active)
B19 | -1.17 (inactive) | -0.382 (inactive) | -0.2 (inactive)
B20 | 8.68 (active) | 11 (active) | 9.08 (active)
B21 | 4.97 (active) | 5.99 (active) | 4.87 (active)
B22 | 8.24 (active) | 9.41 (active) | 8.69 (active)
B23 | 0.77 (inactive) | 0.402 (inactive) | 0.0823 (inactive)
